“And” between values parts separate entries of the source, which are not always exact repeats. Identical values can stand only once. Results filed as inconclusive are left out. Where a structure was tested more than once in an assay, its records may differ in their call. The source made the active and inactive calls. Unless noted, calls follow the shape of the dose curve; as a rule, active = well fitted curve in the direction sought with a large enough effect; inconclusive = small, poorly fitted or top-dose-only effect, or another doubt; inactive = no such curve, though single readings can be large; an effect the other way counts as inactive or inconclusive.
Experiments:
[1] = AP1 Signaling Pathway (AID 357; active = well fitted curve in either direction with a large enough effect, not every such curve was filed as active;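 also: ME-180 reporter cells stimulated with EGF at its EC50 level; % is scaled to controls: 0 for no effect and ±100 for the full control effect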); conditions: ME-180 AP-1-bla reporter, EGF-induced, beta-lactamase ratio, 5 h
Summary of the method: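 Read-out was the 460nm/530nm emission ratio (excitation 405nm) after CCF4 loading for 2.5 hours at room temperature. Cells carried an AP-1-driven beta-lactamase reporter, were stimulated with EC50 EGF plus compound for 5 hours, and AC50 values came from titrations.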

[2] = target: Cytochrome P450 1A2 (Homo sapiens) (UniProt P05177); assay: p450-cyp1a2 (AID 410; calls by dose curve; also: potency is read from the fitted curve at half-maximal effect;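 as to activity change, negative = inhibition: -100% = full effect of reference inhibitor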); conditions: recombinant CYP1A2, luciferin-ME demethylation, luminescence; series mostly up to 57 µM
Sequence of Cytochrome P450 1A2 (Homo sapiens) (P05177 whole entry, looked up): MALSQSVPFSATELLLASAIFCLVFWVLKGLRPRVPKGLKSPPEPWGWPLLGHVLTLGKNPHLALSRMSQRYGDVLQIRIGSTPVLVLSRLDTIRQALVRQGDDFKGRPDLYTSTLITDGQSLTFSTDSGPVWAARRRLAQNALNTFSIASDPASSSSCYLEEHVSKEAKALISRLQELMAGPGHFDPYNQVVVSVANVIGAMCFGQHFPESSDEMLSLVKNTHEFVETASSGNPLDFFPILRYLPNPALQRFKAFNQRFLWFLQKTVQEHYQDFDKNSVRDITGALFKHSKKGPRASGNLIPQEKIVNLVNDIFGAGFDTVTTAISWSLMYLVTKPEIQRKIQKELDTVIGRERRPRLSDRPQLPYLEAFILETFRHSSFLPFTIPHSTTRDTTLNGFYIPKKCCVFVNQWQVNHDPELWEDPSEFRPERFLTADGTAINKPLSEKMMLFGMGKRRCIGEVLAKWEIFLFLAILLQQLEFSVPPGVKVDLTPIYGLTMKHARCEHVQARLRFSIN
Summary of the method: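 Read-out is luminescence from luciferin produced by CYP1A2 demethylation of Luciferin-ME (100uM, at Km). Detection reagent stopped the 60 min NADPH-dependent reaction; signals were normalized to 57 uM furafylline.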

[3] = NFAT Signaling Pathway (AID 444; active = well fitted curve in either direction with a large enough effect, not every such curve was filed as active;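 also: carbachol stimulus at about its EC50 of 1 µM final; % is scaled to controls: 0 for no effect and ±100 for the full control effect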); conditions: Jurkat NFAT-bla M1, carbachol, beta-lactamase ratio, 5 h
Summary of the method: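 Jurkat cells carrying an NFAT-driven β-lactamase reporter and co-transfected muscarinic M1 receptor were treated with compound plus carbachol (1 uM final, an EC50 level) for 5 h at 37 °C. CCF4 loading followed for 1 h at RT; 460/530 nm ratio gave %activity.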

[4] = Stat Signaling Pathway (AID 446; active = well fitted curve in either direction with a large enough effect, not every such curve was filed as active;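 also: ME-180 cervical cancer cells given 40 pM IL-6 alongside compound; SIE-controlled beta-lactamase reporter measured as 460/530 nm FRET emission ratio; % is scaled to controls: 0 for no effect and ±100 for the full control effect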); conditions: ME-180 (cervical carcinoma) SIE beta-lactamase reporter, IL-6 stimulated, 5 h
Summary of the method: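 Emission at 460 and 530 nm (excitation 405 nm) reports SIE-controlled beta-lactamase in ME-180 cells. Cells received compound with 40 pM IL-6 for 5 hrs at 37 C; data scaled between 300 pM IL-6 and 125 nM JAK-inhibitor controls.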

[5] = target: Glucocorticoid receptor (Homo sapiens) (UniProt P04150); assay: GR-GFP Redistribution (AID 450;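 active = compounds whose dose series gives a full or clear partial fitted curve of increased nuclear translocation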; also: potency is read from the fitted curve at half-maximal effect); conditions: U2OS GR-GFP nuclear translocation, laser cytometry, 2 h
Sequence of Glucocorticoid receptor (Homo sapiens) (P04150 whole entry, looked up, the tested form may be a part): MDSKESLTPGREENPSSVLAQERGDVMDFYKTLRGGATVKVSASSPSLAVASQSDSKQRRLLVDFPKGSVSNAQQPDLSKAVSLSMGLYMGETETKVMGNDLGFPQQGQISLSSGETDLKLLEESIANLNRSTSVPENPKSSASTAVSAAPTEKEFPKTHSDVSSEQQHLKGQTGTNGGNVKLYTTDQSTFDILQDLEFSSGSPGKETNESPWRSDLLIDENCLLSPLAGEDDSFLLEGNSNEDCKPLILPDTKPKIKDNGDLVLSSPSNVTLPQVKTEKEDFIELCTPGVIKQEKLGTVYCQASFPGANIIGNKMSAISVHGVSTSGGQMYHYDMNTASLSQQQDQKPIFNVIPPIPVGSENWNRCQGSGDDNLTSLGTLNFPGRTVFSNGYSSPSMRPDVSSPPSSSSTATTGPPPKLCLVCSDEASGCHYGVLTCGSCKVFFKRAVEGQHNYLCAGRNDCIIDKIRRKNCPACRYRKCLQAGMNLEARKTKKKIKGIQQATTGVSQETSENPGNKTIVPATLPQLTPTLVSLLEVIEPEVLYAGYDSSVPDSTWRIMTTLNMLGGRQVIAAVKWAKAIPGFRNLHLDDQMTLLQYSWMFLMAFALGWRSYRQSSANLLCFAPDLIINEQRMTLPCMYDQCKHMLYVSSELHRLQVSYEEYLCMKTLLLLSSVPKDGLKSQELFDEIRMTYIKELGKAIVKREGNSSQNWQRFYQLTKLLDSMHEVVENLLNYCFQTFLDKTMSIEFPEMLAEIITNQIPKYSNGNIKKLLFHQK

[6] = target: Glucocorticoid receptor (Homo sapiens) (UniProt P04150); assay: GR-EFC Redistribution (AID 451; calls by dose curve; also: potency is read from the fitted curve at half-maximal effect); conditions: CHO-K1 GR-EFC translocation, beta-gal luminescence, 2 h
Summary of the method: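 CHO-K1 cells stably expressing nuclear-localized β-gal enzyme acceptor and GR fused C-terminally to the enzyme donor fragment; ligand-driven nuclear translocation restores β-gal by complementation. Compounds titrated up to 46 uM final, 2 h at 37 °C; luminescence read.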

[7] = target: Mitogen-activated protein kinase 10 (Mus musculus) (UniProt Q61831); assay: JNK3 AlphaScreen Assay (AID 530; active = well fitted curve in either direction with a large enough effect, not every such curve was filed as active;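 also: kinase came from lysate of stimulated human HepG2 cells; signal reports phosphorylation of biotinylated GST-cJun 1-79 at Ser73 with 10 µM ATP; % is scaled to controls: 0 for no effect and ±100 for the full control effect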); conditions: JNK3 lysate, c-Jun phosphorylation; series mostly up to 57.1 µM
Summary of the method: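 Biotinylated GST-cJun(1-79) served as substrate for JNK3 in HepG2 lysates stimulated with IL-1beta and TNF-alpha. ATP was 10 uM final, pH 7.6. Ser73 phosphorylation was quantified by AlphaScreen (680 nm excitation).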

[8] = target: 3',5'-cyclic-AMP phosphodiesterase 4B (Homo sapiens) (UniProt Q07343); assay: qHTS Assay for Inhibitors of PDE-IV (AID 607; active = well fitted activation curve with a large enough effect in the main read-out, with a control signal flat, not every such curve was filed as active; also: % of control where 0% means no effect); conditions: HEK293 ACTOne CNG channel cells, membrane potential fluorescence; series mostly up to 22.9 µM
Sequence of 3',5'-cyclic-AMP phosphodiesterase 4B (Homo sapiens) (Q07343 whole entry, looked up): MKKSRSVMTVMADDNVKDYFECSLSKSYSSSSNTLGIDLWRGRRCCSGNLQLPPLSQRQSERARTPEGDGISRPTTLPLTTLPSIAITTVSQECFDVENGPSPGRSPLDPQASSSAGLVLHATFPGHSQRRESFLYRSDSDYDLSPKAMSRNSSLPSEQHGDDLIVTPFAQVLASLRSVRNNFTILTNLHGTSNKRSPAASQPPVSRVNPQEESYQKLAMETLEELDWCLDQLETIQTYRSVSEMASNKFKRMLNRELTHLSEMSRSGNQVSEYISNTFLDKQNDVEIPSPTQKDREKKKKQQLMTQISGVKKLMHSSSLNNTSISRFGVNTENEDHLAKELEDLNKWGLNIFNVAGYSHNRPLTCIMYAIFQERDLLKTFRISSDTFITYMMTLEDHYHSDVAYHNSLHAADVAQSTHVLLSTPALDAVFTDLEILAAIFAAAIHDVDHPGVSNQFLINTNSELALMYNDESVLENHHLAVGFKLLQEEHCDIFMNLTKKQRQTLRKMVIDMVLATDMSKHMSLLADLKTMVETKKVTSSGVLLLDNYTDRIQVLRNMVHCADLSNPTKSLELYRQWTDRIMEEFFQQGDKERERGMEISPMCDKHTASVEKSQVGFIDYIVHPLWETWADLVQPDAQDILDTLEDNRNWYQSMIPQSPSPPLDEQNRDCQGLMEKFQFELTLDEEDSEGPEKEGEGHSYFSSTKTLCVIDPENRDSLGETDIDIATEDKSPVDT
Summary of the method: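 The readout is membrane depolarisation from a cAMP-sensing CNG channel, detected with a potential dye at ex 535/em 590. Cells were HEK293-derived (endogenous PDE-IV) at 1000 cells/well, titrated up to 22.9 uM final.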

[9] = target: Guanine nucleotide-binding protein G(i) subunit alpha-1 (Homo sapiens) (UniProt P63096); assay: qHTS Assay for Inhibitors of RGS12 GoLoco Motif Activity (Green Fluorophore) (AID 879); conditions: Galphai1/FITC-RGS12 GoLoco peptide, fluorescence polarization; series mostly up to 57.1 µM;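 also: 0% = labeled peptide with Gαi1 and full inhibition = labeled peptide alone without protein; negative values mean loss of peptide binding seen as reduced polarization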
Sequence of Guanine nucleotide-binding protein G(i) subunit alpha-1 (Homo sapiens) (P63096 whole entry, looked up): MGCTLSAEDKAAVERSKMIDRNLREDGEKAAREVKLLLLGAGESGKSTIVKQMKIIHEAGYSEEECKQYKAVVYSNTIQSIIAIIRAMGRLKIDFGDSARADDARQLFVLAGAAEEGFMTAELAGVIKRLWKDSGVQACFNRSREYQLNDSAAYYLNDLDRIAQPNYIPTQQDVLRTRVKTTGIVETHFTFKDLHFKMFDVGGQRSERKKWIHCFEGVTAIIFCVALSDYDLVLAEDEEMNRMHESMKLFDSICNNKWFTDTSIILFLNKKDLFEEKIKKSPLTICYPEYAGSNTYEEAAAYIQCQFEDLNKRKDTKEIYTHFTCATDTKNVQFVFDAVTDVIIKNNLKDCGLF
Summary of the method: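 A drop in FITC polarization marked displacement of the FITC-tagged RGS12 GoLoco peptide (10 nM) from Gαi1 (50 nM). Compounds were incubated 10 min at room temperature in Tris pH 7.5 buffer containing 150 mM NaCl, 0.1 mM GDP and 0.05% NP40; unlabeled peptide titration served as control.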

[10] = target: Cytochrome P450 2D6 (Homo sapiens) (UniProt P10635); assay: qHTS Assay for Inhibitors and Substrates of Cytochrome P450 2D6 (AID 891); conditions: recombinant CYP2D6, luciferin-ME EGE luminescence; series mostly up to 57.1 µM; also: nearly all actives have a fitted effect of over 60% in size; also: potency is read from the fitted curve at half-maximal effect
Summary of the method: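 Luminescent read-out of luciferin formed by 5 nM human CYP2D6 demethylating 30 uM Luciferin-ME EGE (Km level) over 60 min at room temperature after NADPH regeneration addition. Data normalized to full inhibition by 1.43 uM quinidine.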

[11] = target: alpha-glucosidase (Oryza sativa, rice) (UniProt Q653V4); assay: Counterscreen for Glucocerebrosidase Inhibitors: qHTS Assay for Rice alpha-Glucosidase at pH 5.0 (AID 997); conditions: rice alpha-glucosidase enzyme activity; series mostly up to 76.9 µM;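 also: 0% = full activity with enzyme and -100% = basal without enzyme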
Summary of the method: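 Endpoint fluorogenic assay at pH 5.0: compounds (0.7 nM to 77 uM) titrated against 4 nM rice enzyme and 400 uM 4-MU-alpha-glucoside for 20 min at room temperature; NaOH/glycine stop, read ex 365/em 440 nm, Hill-fitted AC50.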

[12] = target: DNA dC->dU-editing enzyme APOBEC-3G (Homo sapiens) (UniProt Q9HC16); assay: qHTS for inhibitors of Vif-A3G interactions: Validation (AID 588379); conditions: Vif-A3G protein interaction assay; series mostly up to 46.1 µM; also: 0% is about no effect
Sequence of DNA dC->dU-editing enzyme APOBEC-3G (Homo sapiens) (Q9HC16 whole entry, looked up): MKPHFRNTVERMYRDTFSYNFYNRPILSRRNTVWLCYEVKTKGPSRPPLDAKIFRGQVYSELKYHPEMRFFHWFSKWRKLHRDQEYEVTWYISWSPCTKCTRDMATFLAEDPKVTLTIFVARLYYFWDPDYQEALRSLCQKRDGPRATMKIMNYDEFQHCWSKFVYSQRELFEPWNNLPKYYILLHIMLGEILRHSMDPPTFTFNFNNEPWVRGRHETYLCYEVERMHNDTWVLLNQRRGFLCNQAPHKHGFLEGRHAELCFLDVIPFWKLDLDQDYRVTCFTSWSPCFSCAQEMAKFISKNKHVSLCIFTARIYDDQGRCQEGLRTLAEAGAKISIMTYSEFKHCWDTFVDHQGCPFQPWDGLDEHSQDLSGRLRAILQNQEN
Summary of the method: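 Yellow fluorescence (Ex 488, Em 500-530) of Vif-coexpressing HeLa A3G-eYFP cells, scanned by Acumen cytometer, reports blocked A3G degradation. Cells plated at 700/well overnight at 37 deg C before compound addition, then a further overnight compound incubation at 37 deg C.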

[13] = test system: Zika virus NS2B-NS3 protease; assay: Primary screen GU AMC qHTS for Zika virus inhibitors (AID 1347154); conditions: Zika NS2B-NS3 unlinked protease, AMC fluorogenic substrate; series mostly up to 54.1 µM;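 also: 0% = no-inhibitor control and -100% = no-enzyme control; nearly all actives have a fitted effect of over 70% in size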
Summary of the method: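 Unlinked Zika NS2B hydrophilic domain/NS3 protease domain noncovalent complex (25 nM final) in 10 mM Tris-HCl pH 8.0, 0.01% Tween 20, with AMC peptide substrate. Fluorescence (ex 340, em 450 nm) change over 15 min, room temperature; percent inhibition fitted to 4-parameter Hill equation.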

[14] = Primary qHTS for small molecule stabilizers of the endoplasmic reticulum resident proteome: Secreted ER Calcium Modulated Protein (SERCaMP) assay (AID 1508630); conditions: SH-SY5Y GLuc-SERCaMP (Gaussia luciferase released on ER calcium loss) secretion, thapsigargin, luminescence; series mostly up to 38.4 µM; also: % is scaled to controls: 0 for no effect and ±100 for the full control effect
Summary of the method: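 The SH-SY5Y reporter protocol was run at 3 concentrations up to 38.3 uM (primary) or 11 concentrations (follow-up): 16 h compound, 100 nM thapsigargin for 4 h, then extracellular luciferase luminescence.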

[15] = target: Cytochrome P450 2C9 (Homo sapiens) (UniProt P11712); assay: qHTS Assay for Inhibitors and Substrates of Cytochrome P450 2C9 (AID 883); conditions: recombinant CYP2C9, luciferin-H luminescence, 60 min; series mostly up to 57.1 µM; also: potency is read from the fitted curve at half-maximal effect; nearly all actives have a fitted effect of over 60% in size
Summary of the method: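 A luminogenic readout tracked human CYP2C9 (10nM) converting deoxyluciferin (100uM, at KM) in 25mM KPO4 during 60 min at 37C with regenerated NADPH. Values normalized to 57uM sulphaphenazole as complete inhibition.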

[16] = target: Cytochrome P450 3A4 (Homo sapiens) (UniProt P08684); assay: qHTS Assay for Inhibitors and Substrates of Cytochrome P450 3A4 (AID 884); conditions: recombinant CYP3A4, Luciferin-PPXE luminescence; series mostly up to 57.1 µM; also: potency is read from the fitted curve at half-maximal effect; nearly all actives have a fitted effect of over 50% in size
Sequence of Cytochrome P450 3A4 (Homo sapiens) (P08684 whole entry, looked up): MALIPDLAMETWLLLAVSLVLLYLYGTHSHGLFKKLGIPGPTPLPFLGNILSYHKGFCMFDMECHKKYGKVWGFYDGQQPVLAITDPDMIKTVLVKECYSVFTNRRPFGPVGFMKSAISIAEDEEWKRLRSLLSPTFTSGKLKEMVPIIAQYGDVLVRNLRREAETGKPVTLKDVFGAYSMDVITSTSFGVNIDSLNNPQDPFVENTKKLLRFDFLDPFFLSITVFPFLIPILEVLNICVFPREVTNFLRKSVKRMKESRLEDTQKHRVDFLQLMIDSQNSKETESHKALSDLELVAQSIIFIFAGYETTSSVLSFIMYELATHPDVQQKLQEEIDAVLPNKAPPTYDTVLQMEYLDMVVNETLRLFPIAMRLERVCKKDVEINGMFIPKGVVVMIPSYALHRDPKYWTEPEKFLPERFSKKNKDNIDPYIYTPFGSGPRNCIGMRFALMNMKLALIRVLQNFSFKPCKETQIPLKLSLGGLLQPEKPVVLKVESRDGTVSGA
Summary of the method: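 Luminescent readout of luciferin produced by CYP3A4 (20 nM) dealkylation of Luciferin-PPXE, 25 uM (its KM). NADPH-driven reaction ran 60 min at RT after 10 min compound preincubation; data scaled to 57 uM ketoconazole as 100% inhibition.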

[17] = target: Cytochrome P450 3A4 (Homo sapiens) (UniProt P08684); assay: qHTS Assay for Activators of Cytochrome P450 3A4 (AID 885); conditions: recombinant CYP3A4, Luciferin-PPXE luminescence, 60 min; series mostly up to 57.1 µM; also: nearly all actives have a fitted effect of over 65% in size
Summary of the method: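 Activators are scored by enhanced luminescence from CYP3A4 conversion of luciferin-PPXE (25uM, equal to KM) to luciferin, after 60 min at RT with an NADPH-regenerating system.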

[18] = target: Cytochrome P450 2C19 (Homo sapiens) (UniProt P33261); assay: qHTS Assay for Inhibitors and Substrates of Cytochrome P450 2C19 (AID 899); conditions: recombinant CYP2C19, luciferin-H EGE luminescence; series mostly up to 57.1 µM; also: potency is read from the fitted curve at half-maximal effect; nearly all actives have a fitted effect of over 60% in size
Sequence of Cytochrome P450 2C19 (Homo sapiens) (P33261 whole entry, looked up): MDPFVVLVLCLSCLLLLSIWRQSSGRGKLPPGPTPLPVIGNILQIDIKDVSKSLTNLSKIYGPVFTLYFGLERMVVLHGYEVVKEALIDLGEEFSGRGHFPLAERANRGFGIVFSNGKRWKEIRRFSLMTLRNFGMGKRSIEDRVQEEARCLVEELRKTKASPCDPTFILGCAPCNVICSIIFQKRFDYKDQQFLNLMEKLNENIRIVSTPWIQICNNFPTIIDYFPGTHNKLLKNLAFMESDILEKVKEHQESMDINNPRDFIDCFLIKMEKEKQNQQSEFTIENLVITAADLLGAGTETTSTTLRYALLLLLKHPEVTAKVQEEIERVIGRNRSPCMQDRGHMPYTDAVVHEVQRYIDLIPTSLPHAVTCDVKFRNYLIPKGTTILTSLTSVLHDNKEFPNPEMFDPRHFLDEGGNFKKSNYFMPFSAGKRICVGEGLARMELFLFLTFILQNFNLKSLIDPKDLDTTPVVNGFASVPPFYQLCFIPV
Summary of the method: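 NADPH-dependent conversion of Luciferin-H EGE (10uM, at KM) by 5nM enzyme in 50mM KPO4, 60 min at 37C following 10 min compound preincubation. Stopped with luciferin detection buffer; luminescence read after 20 min.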

[19] = target: Rap guanine nucleotide exchange factor 3 (Homo sapiens) (UniProt O95398); assay: Confirmatory qHTS for agonist of cAMP-regulated guanine nucleotide exchange factor 3 (EPAC1) (AID 1645881); conditions: EPAC1 Rap1B BODIPY-GDP exchange fluorescence, 100% = cAMP control response; series mostly up to 154 µM;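 also: EPAC1 catalysed release of BODIPY-GDP from Rap1B seen as fluorescence loss; nearly all actives have a fitted effect of over 75% in size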
Sequence of Rap guanine nucleotide exchange factor 3 (Homo sapiens) (O95398 whole entry, looked up): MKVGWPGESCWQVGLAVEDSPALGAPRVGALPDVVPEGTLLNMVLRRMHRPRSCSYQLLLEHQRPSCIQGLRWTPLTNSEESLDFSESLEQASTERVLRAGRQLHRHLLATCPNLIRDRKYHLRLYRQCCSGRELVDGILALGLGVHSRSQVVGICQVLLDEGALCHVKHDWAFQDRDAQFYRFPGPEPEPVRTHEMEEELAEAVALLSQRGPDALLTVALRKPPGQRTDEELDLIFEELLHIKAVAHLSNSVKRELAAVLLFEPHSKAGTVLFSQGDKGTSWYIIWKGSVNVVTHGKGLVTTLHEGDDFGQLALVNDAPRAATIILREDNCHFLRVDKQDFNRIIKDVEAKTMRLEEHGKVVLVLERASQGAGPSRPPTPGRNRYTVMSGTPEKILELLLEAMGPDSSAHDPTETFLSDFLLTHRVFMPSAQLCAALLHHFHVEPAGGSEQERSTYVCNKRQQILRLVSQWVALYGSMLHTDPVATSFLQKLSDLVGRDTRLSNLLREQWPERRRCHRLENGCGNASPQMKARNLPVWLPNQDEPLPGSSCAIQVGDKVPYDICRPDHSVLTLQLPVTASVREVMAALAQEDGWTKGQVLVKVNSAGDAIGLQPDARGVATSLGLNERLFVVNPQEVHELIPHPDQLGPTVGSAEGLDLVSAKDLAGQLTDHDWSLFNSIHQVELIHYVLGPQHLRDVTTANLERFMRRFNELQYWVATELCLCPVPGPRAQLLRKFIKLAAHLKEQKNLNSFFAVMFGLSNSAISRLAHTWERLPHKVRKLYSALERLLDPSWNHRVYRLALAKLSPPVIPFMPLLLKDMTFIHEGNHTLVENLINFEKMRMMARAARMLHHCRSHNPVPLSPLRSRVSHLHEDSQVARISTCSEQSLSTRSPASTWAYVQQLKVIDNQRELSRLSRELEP

C=CCN1CCc2cc(O)c(O)cc2[C@H](c2ccccc2)C1
active: Potency [10] 0.398 µM
inactive: activity change, negative = inhibition ([1]; at 38 µM (top of the series)) -3.34% | Potency [2] | activity change, negative = inhibition ([3]; at 38 µM (top of the series)) -18.1% | activity, negative = inhibition ([4]; at 38 µM (top of the series)) -21% | Potency [5] > 46 µM | Potency [6] > 46 µM | Potency [7] | Potency [8] | outcome [9] | outcome [11] | Potency [12] | Potency [13] | Potency [14]

C[C@@H]1CCN=C(N)S1
inactive: activity change, negative = inhibition ([1]; at 38 µM (top of the series)) 12.9% | activity change, negative = inhibition ([3]; at 38 µM (top of the series)) 2.83% | activity, negative = inhibition ([4]; at 38 µM (top of the series)) 9.1% | Potency [5] > 46 µM | Potency [6] > 46 µM | Potency [7] | Potency [8] | outcome [9] | outcome [11] | Potency [12] | Potency [13] | Potency [14]
inactive and 39.8 µM (active): Potency [2]

COC(=O)C1=C(C)NC(C)=C([N+](=O)[O-])[C@H]1c1ccccc1C(F)(F)F
active: Potency [15] 15.8 µM and 2 µM | Potency [16] 12.6 µM | Potency [18] 1.26 µM and 158 nM
inactive: activity change, negative = inhibition ([1]; at 38 µM (top of the series)) -27.8% | activity change, negative = inhibition ([3]; at 38 µM (top of the series)) -15.3% | activity, negative = inhibition ([4]; at 38 µM (top of the series)) 13.2% | Potency [5] > 46 µM | Potency [6] > 46 µM | Potency [7] | outcome [9] | Potency [17] | Potency [10] | outcome [11] | Potency [12] | Potency [13] | Potency [14] | outcome [19]

OCCOCCN1CCN(Cc2cccc(Oc3ccccc3)c2)CC1
inactive: Potency [13] | Potency [14]

C[C@@]12C(=O)OC(=O)[C@@]1(C)[C@@H]1CC[C@@H]2O1
inactive: Potency [5] > 46 µM | Potency [6] > 46 µM | Potency [8] | Potency [17] | Potency [12] | Potency [13] | Potency [14] | outcome [19]
active: Potency [2] 31.6 µM

CCCCC[C@H](O)CC(=O)CCc1ccc(O)c(OC)c1
inactive: Potency [13] | Potency [14]

CN[C@@H]1[C@H](O)[C@H](O[C@@H]2[C@H](O)[C@@H](O[C@H]3O[C@H]([C@@H](C)NC)CC[C@H]3N)[C@@H](N)C[C@H]2N)OC[C@]1(C)O
inactive: Potency [13] | Potency [14]

CCCCCCCCCCCCCCCC(=O)N[C@H](CN1CCOCC1)[C@H](O)c1ccccc1
inactive: activity change, negative = inhibition [13] 6.98% [at 6.83 µM] | activity change, negative = inhibition [14] 2.84% [at 3.88 µM]

CCC(C)(C)C(=O)O[C@@H]1C[C@@H](C)C=C2C=C[C@H](C)[C@H](CC[C@@H]3C[C@@H](O)CC(=O)O3)[C@H]21
inactive: Potency [5] > 46 µM | Potency [6] > 46 µM | Potency [7] | Potency [12] | Potency [13] | Potency [14] | outcome [19]

CC/C=C\C/C=C\C/C=C\C/C=C\C/C=C\CCCCCC(=O)O
inactive: activity change, negative = inhibition [13] -1.57% [at 6.83 µM] | activity change, negative = inhibition [14] -17.3% [at 3.88 µM]

NC(N)=NN=Cc1c(Cl)cccc1Cl
active: Potency [2] 7.94 µM and 3.98 µM and 2 µM
inactive: activity change, negative = inhibition ([1]; at 17.2 µM (top of the series)) -2.9% | activity change, negative = inhibition ([1]; at 38 µM (top of the series)) 4.65% | activity change, negative = inhibition ([3]; at 17.2 µM (top of the series)) -0.975% | activity change, negative = inhibition ([3]; at 38 µM (top of the series)) -1.48% | activity, negative = inhibition ([4]; at 17.2 µM (top of the series)) 9.46% | activity, negative = inhibition ([4]; at 38 µM (top of the series)) -0.683% | Potency [7] | Potency [8] | outcome [9] | outcome [11] | Potency [12] | Potency [13] | Potency [14]

— PubChem BioAssay (NCATS)
